From PubChem BioAssay
“And” between values parts separate entries of the source, which are not always exact repeats. Equal entries are not always repeated. Results filed as inconclusive are left out. The source made the active and inactive calls. Unless noted, no rule for the calls is given here.

Columns and labels:
[1] = liver-stage malaria parasite load reduction – cell-based, known kinase inhibitor set, luminescence, hepatoma host viability (AID 624392); details: Plasmodium liver stage in hepatoma cells, luciferase luminescence, concentration not given here; liver cell % of control: measured here: host liver cell viability; parasite % of control: stronger effect = lower value;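 also: infected cells incubated roughly two days before readout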
[2] = altered dexamethasone sensitivity, NF-kB reporter, cell-based, luciferase, IL-1B stimulus (AID 624486); details: IL-1B + dexamethasone, luminescence; percent of negative control (+Dex): actives lie on both sides, concentration not given here; z-score: measured here: IL-1B alone, no Dex;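 as to percent of negative control (+Dex): 100% = mean signal of vehicle control wells on the plate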
[3] = target: Cellular tumor antigen p53 (Homo sapiens) (UniProt P04637); test: GFP-p53 level modulators in HPV16+ cells – imaging, known kinase inhibitor set, EGFP/DsRed ratio (AID 1053116); details: GFP-p53 stability, stronger effect = higher value; EGFP object count: measured here: GFP-p53 positive objects count;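 also: cells exposed to compounds for 24 h at 37 °C before reading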
[4] = inducers of IRF3 signaling, differentiated THP-1 – cell-based, PMA-stimulated THP-1, luminescence (AID 1053176); details: PMA-differentiated THP-1, IRF3 reporter luminescence; stronger effect = higher value
[5] = C. elegans survival during P. aeruginosa infection – whole organism (AID 651566);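 also: tested at 14 µM; sign flipped so higher z means a lower ratio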; details: C. elegans killed by P. aeruginosa, survival ratio
[6] = pro-inflammatory signaling induction in mouse macrophages – cell-based, murine, luminescence (AID 652131); details: murine macrophage pro-inflammatory reporter, stronger effect = higher value
[7] = MELAS cybrid and Rieske KO viability enhancers – cell-based, MELAS cybrids, Rieske KO mouse fibroblasts, CellTiter-Glo, primary screen (AID 1508586;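 active = mean z-score across replicates of 1.96 or higher in either the MELAS or the Rieske mutant cell line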;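 also: z relative to plate mean and SD of compound and empty wells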); details: low glucose
[8] = test system: Aerobactin synthetase IucA (Klebsiella pneumoniae); test: inhibition of K. pneumoniae IucA enzyme – biochemical, Tocris library, absorbance (AID 1345561); details: purified IucA enzyme assay, absorbance (OD) read-out; stronger effect = lower value;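 tested at 8 µM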;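 also: 100% = enzyme without compound and 0% = no enzyme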
[9] = viability loss in pontine glioma line – cell-based, SU-DIPG-XVII, MIPE5.0, CellTiter-Glo, qHTS, dose response (AID 1347060; cut-off not given, nearly all actives have AC50 up to about 26 µM;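 also: cells exposed to compound for 48 hours before viability readout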); details: CellTiter-Glo ATP luminescence
[10] = viability loss in pontine glioma line – cell-based, JHH-DIPG-1, MIPE4.0, CellTiter-Glo, qHTS, dose response (AID 1347062; cut-off not given, nearly all actives have AC50 up to about 27 µM;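 also: cells exposed to compound for two days before readout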); details: JHH-DIPG-1 viability, CellTiter-Glo ATP luminescence
[11] = viability loss in pontine glioma line – cell-based, SU-DIPG-IV, MIPE4.0, CellTiter-Glo, qHTS, dose response (AID 1347063; cut-off not given, nearly all actives have AC50 up to about 30 µM;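 also: compound exposure lasted 48 hours before the viability readout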); details: CellTiter-Glo ATP luminescence
[12] = viability loss in pontine glioma line – cell-based, SU-DIPG-XXV, MIPE5.0, CellTiter-Glo, qHTS, dose response (AID 1347065; cut-off not given, nearly all actives have AC50 up to about 26 µM;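 also: cells exposed to compound for 48 hours before ATP readout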); details: CellTiter-Glo ATP luminescence
[13] = viability loss with induced miR-34 in A549 – imaging, A549 dox-inducible miR-34, nuclei and caspase counts, primary screen (AID 1347080;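 active = compounds whose cell count with miR-34 switched on is under 0.7 times the count with it off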); details: A549 miR-34 inducible, Hoechst nuclei count, 48 h
[14] = galactose survival enhancers in mitochondrial complex I cybrids – cell-based, galactose medium, ATP luminescence, primary screen (AID 1645843;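 active = z-score of at least 1.8 in each of two replicates, scored against plate mean and spread of sample wells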;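 also: positive z means more ATP and so rescue of galactose-driven cybrid death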); details: complex I mutant cybrid cells, 72 h, stronger effect = higher value
[15] = MELAS cybrid survival, CellTiter-Glo 48 h, stronger effect = higher value
[16] = Rieske KO mouse fibroblast survival, CellTiter-Glo 72 h

Sequence of Cellular tumor antigen p53 (Homo sapiens) (P04637 whole entry, looked up): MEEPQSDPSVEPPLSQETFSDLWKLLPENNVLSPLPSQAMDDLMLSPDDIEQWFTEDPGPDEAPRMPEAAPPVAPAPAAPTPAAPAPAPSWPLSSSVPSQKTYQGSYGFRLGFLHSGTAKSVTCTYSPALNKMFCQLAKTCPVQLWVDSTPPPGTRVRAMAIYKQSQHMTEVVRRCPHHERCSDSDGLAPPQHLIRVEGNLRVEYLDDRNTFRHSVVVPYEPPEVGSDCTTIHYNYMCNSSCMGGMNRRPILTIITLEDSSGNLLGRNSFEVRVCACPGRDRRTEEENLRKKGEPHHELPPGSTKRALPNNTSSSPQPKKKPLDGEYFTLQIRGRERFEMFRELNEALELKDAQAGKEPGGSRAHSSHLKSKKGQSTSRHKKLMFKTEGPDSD

Fc1ccc(-c2c(-c3ccncc3)[nH]c3nccnc23)cc1
liver cell % of control [1]: 183%
parasite % of control [1]: 30.2% (inactive)
percent of negative control (+Dex) [2]: 110% (inactive)
z-score [2]: -0.915
EGFP object count [3]: 4
EGFP/DsRed ratio [3]: 0.101 (inactive)
fraction signal [4]: -0.02 (inactive)

COc1cc2ncn(-c3cc(O[C@@H](C)c4ccccc4Cl)c(C(N)=O)s3)c2cc1OC
liver cell % of control [1]: 100%
parasite % of control [1]: 110% (inactive)
percent of negative control (+Dex) [2]: 124% (inactive)
z-score [2]: 2.36
z-score [5]: -0.555 (inactive)
z-score [6]: -0.639 (inactive)
fraction signal [4]: -0.002 (inactive)
z-score [7, 15]: -0.552 (inactive)
z-score [7, 16]: 0.815

CC(C)(C)c1ccc(Oc2nccc(-c3c(-c4ccc(F)cc4)ncn3C3CCNCC3)n2)cc1
liver cell % of control [1]: 81.4%
parasite % of control [1]: 76.7% (inactive)
percent of negative control (+Dex) [2]: 106% (inactive)
z-score [2]: 0.75
z-score [5]: 0.215 (inactive)
z-score [6]: -0.618 (inactive)
fraction signal [4]: 0 (inactive)
z-score [7, 15]: -0.424 (inactive)
z-score [7, 16]: 0.0471

Cn1cc(C2=C(c3cc[nH]c3)C(=O)NC2=O)c2ccccc21
liver cell % of control [1]: 109%
parasite % of control [1]: 26.8% (inactive)
percent of negative control (+Dex) [2]: 104% (inactive)
z-score [2]: 0.12
EGFP object count [3]: 3
EGFP/DsRed ratio [3]: 0.329 (inactive)
fraction signal [4]: -0.0025 (inactive)

CC(c1ccccc1)C(C(=O)Nc1ccc(I)cc1F)N1C(=O)NC(c2ccc(OCC(O)CO)cc2)C1=O (centres undefined)
liver cell % of control [1]: 85.7%
parasite % of control [1]: 72.5% (inactive)
percent of negative control (+Dex) [2]: 55% (active)
z-score [2]: -3.5
EGFP object count [3]: 5
EGFP/DsRed ratio [3]: 0.306 (inactive)
fraction signal [4]: 0.0035 (inactive)

O=C1NC(=NCCc2cccc(F)c2)SC1=Cc1ccc2ncccc2c1
liver cell % of control [1]: 113%
parasite % of control [1]: 54% (inactive)
percent of negative control (+Dex) [2]: 85.5% (inactive)
z-score [2]: -0.65
EGFP object count [3]: 5.5
EGFP/DsRed ratio [3]: 0.176 (inactive)
fraction signal [4]: -0.018 (inactive)

O=C1NC(=NC(CO)c2ccccc2)SC1=Cc1ccc2ncccc2c1 (centres undefined)
liver cell % of control [1]: 113% and 90.5%
parasite % of control [1]: 71.9% (inactive) and 55.3% (inactive)
percent of negative control (+Dex) [2]: 102% (inactive) and 96% (inactive)
z-score [2]: 0.925 and 0.08
EGFP object count [3]: 4 and 5.5
EGFP/DsRed ratio [3]: 0.088 (inactive) and 0.122 (inactive)
fraction signal [4]: -0.005 (inactive) and 0.0055 (inactive)

COc1cc[nH]c1C=C1C(=O)Nc2ccc(F)c(C#CC3(O)CCNCC3)c21
liver cell % of control [1]: 70.4%
parasite % of control [1]: 10.7% (inactive)
percent of negative control (+Dex) [2]: 108% (inactive)
z-score [2]: -2.18
EGFP object count [3]: 467
EGFP/DsRed ratio [3]: 3.03 (inactive)
fraction signal [4]: -0.005 (inactive)

COc1cc2ncn(-c3cc(OCc4ccccc4C(F)(F)F)c(C(N)=O)s3)c2cc1OC
percent of negative control (+Dex) [2]: 103% (inactive)
z-score [2]: -0.44
z-score [5]: 0.57 (inactive)
z-score [6]: -0.405 (inactive)
fraction signal [4]: 0.0355 (inactive)
remaining activity [8]: 94.3% (inactive)
AC50 [9]: 1.48 µM (active)
AC50 [10]: 5.9 µM (active)
AC50 [11]: 14.8 µM (active)
AC50 [12]: 1.05 µM (active)
fold change ([13]; stronger effect = lower value, cell number ratio, induced over uninduced): 1.05 (inactive)
fold change ([13]; measured here: relative caspase fold change +Dox/-Dox): 1.26
cell count ([13]; measured here: total cells with miR-34 induction, stronger effect = lower value): 1110
cell count ([13]; measured here: total cells without miR-34 induction): 1060
z-score [7, 15]: -0.422 (inactive)
z-score [7, 16]: -0.574
z-score [14]: -0.495 (inactive)

Cn1cc(C2=C(c3cn(C)c4cc(N)ccc34)C(=O)NC2=O)c2ccccc21
liver cell % of control [1]: 85.5%
parasite % of control [1]: 26.4% (inactive)
percent of negative control (+Dex) [2]: 96% (inactive)
z-score [2]: -2.26
EGFP object count [3]: 41.5
EGFP/DsRed ratio [3]: 0.462 (inactive)
fraction signal [4]: -0.0115 (inactive)
